Assay in all cases: yeast three-hybrid, YBZ-1, SC-Leu-His + 0.5 mM 3-AT, 4 days
Settings in all cases: tags: N-Gal4 AD-HA kept; label: inside an RPR1-promoter hybrid RNA with tandem MS2 sites; ssRNA

One test concerns the target PUM1 PUF domain R7-RSN (Homo sapiens, UniProt Q14671 828-1176, S1079R;N1080S;E1083N). The gist of the method:
(§1)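 Matching RNA elements and Pumilio-1 PUF domain libraries, randomized at the three base-contacting residues of every repeat, were co-expressed from a centromeric plasmid in strain YBZ-1 (LexA–MS2 coat fusion, HIS3 reporter). The repeat regions were PCR-amplified and Illumina-sequenced from cells grown four days on SC-Leu (input) or SC-Leu-His + 0.5 mM 3-AT (selection). The interaction score is the log change in variant frequency from input to selection. It is computed in log2, with a pseudocount of 1 for absent variants.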

The target in the next test is PUM1 PUF domain R3-SME (Homo sapiens, UniProt Q14671 828-1176, C935S;R936M;Q939E). The gist of the method:
as §1

A further test has as its target PUM1 PUF domain R2-RVE (Homo sapiens, UniProt Q14671 828-1176, N899R;Y900V;Q903E). The gist of the method:
as §1

The target in the next test is PUM1 PUF domain R4-PFN (Homo sapiens, UniProt Q14671 828-1176, N971P;H972F;Q975N). The gist of the method:
as §1

From publication PMC8384837, “Expanding the binding specificity for RNA recognition by a PUF domain” come the findings set out here.

Sequence of PUM1 PUF domain R4-PFN (Q14671 828-1176 N971P/H972F/Q975N): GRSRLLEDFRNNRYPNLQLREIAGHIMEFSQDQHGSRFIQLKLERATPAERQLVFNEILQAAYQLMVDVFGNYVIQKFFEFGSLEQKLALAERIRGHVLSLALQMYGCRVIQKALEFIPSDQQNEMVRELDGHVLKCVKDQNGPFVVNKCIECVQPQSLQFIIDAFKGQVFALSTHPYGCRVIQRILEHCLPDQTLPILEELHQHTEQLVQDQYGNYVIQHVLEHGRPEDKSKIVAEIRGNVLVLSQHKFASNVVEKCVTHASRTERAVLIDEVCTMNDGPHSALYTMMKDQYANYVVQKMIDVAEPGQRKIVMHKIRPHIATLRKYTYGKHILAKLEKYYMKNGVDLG
Sequence of PUM1 PUF domain R2-RVE (Q14671 828-1176 N899R/Y900V/Q903E): as the sequence (Q14671 828-1176 N971P/H972F/Q975N) above, with N72R, Y73V, Q76E, P144N, F145H, N148Q counted along it

For “GGCUAGAACUAGUGGAUCCCCCGGCGCCCGGCGGCUCGAGCCCGGGUAAGUCUAAAUAGUCUGCAUGCCGCCGGGCGCCAUGCCUGCAGGUCGACUCUAGAAAACAUG”, in the test with PUM1 PUF domain R7-RSN, the binding signal is 1.34 log2 enrichment (interaction score).
For the sequence “GGCUAGAACUAGUGGAUCCCCCGGCGCCCGGCGGCUCGAGCCCGGGUAAGUUUAAAUAGUCUGCAUGCCGCCGGGCGCCAUGCCUGCAGGUCGACUCUAGAAAACAUG”, the binding signal in the test with PUM1 PUF domain R7-RSN was 3.1 log2 enrichment (interaction score).
As to “GGCUAGAACUAGUGGAUCCCCCGGCGCCCGGCGGCUCGAGCCCGGGUAAGUGUAAGUAGUCUGCAUGCCGCCGGGCGCCAUGCCUGCAGGUCGACUCUAGAAAACAUG”, the binding signal with PUM1 PUF domain R3-SME was 3.43 log2 enrichment (interaction score).
As to “GGCUAGAACUAGUGGAUCCCCCGGCGCCCGGCGGCUCGAGCCCGGGUAAGUGUAAAGAGUCUGCAUGCCGCCGGGCGCCAUGCCUGCAGGUCGACUCUAGAAAACAUG”, the binding signal in the test with PUM1 PUF domain R2-RVE is 2.9 log2 enrichment (interaction score).
Regarding “GGCUAGAACUAGUGGAUCCCCCGGCGCCCGGCGGCUCGAGCCCGGGUAAGUGUAUAUAGUCUGCAUGCCGCCGGGCGCCAUGCCUGCAGGUCGACUCUAGAAAACAUG”, the binding signal in the test with PUM1 PUF domain R4-PFN was 6.39 log2 enrichment (interaction score).
